Our source for the Kinases covered values is article PMC7826789 (International Journal of Molecular Sciences, 2021).

With `CCn1c(-c2nonc2N)nc2cncc(C(=O)N3CC[C@H](N)C3)c21.Cl` [SB-772077-B], the Kinases covered result in the experiment with PIM1 is given as “PIM1”.

`O=C1Nc2ccc(I)cc2C1=Cc1cc(Br)c(O)c(Br)c1` [GW305074X]: the Kinases covered result in the experiment on PIM2 is “PIM2”.

`NCC1CNC(=O)c2cc3ccc(C(=O)Nc4cccnc4)cc3n2C1` (stereo not shown) [BI00614644]: the Kinases covered result in the experiment with PIM3 was “PIM3”.

Consider `O=C(c1ccc(-c2cc(-c3c[nH]nc3-c3ccccn3)ccn2)cc1)N1CCCC1` [GW792479], for which the Kinases covered entry in the experiment with PIP4K2C is given as “PIP4K2C”.

As to `Nc1nccc(-c2c(-c3ccc(F)cc3)ncn2C2CCN(Cc3ccccc3)CC2)n1` [SB-219980], in the experiment with PIP4K2C, the Kinases covered result is “PIP4K2C”.

With `CCCc1cc(N2CCCN(C)CC2)nc2sc3c(N)ncnc3c12` [BI00604564], the Kinases covered entry with PIP5K1C is listed as “PIP5K1C”.

For `CC(C)N1CC(=O)N(C)c2cnc(Nc3cccc(S(=O)(=O)CCN4CCOCC4)c3)nc21` [BI00009348], the results for the Kinases covered result in the experiment on PIP5K1C and in the experiment on PIP5K2C were “PIP5K1C” and “PIP5K2C”, respectively.

Take `Cc1cc(NC(=O)c2cccc(NC(=O)/C=C/CN(C)C)c2)ccc1Nc1nccc(-c2cccnc2)n1` [JNK-IN-7]: in the experiment on PIP5K2C, the Kinases covered result is “PIP5K2C”.

Turning to `C[C@@H](Oc1cc(-n2cnc3ccc(CN4CCN(C)CC4)cc32)sc1C(N)=O)c1ccccc1C(F)(F)F` [GSK461364], the Kinases covered result with PLK1 is listed as “PLK1”.

As for `COc1cc2ncn(-c3cc(OCC4CCCO4)c(C(N)=O)s3)c2cc1OC` (stereo not shown) [GSK204607], the figures for the Kinases covered entry in the experiment with PLK1, in the experiment with PLK2 and in the experiment on PLK3 were “PLK1”, “PLK2” and “PLK3”, respectively.

With `COc1cc2ncn(-c3cc(OCc4ccncc4)c(C(N)=O)s3)c2cc1OC` [GSK336313], the Kinases covered entry in the experiment on PLK2 was “PLK2”.

Take `CCn1c(-c2nonc2N)nc2cncc(CNC3CCNCC3)c21` [SB-747651A]: the Kinases covered entry in the experiment on PRK2 was “PRK2”.

`COc1cc(Nc2cnc(C#N)c(O[C@H](C)CN(C)C)n2)ncc1-c1cnn(C)c1` [CCT244747]: the Kinases covered result in the experiment on PRKAA1 is reported as “PRKAA1”.

As for `NCC1CCC(CNc2nc(NCc3ccccc3OC(F)(F)F)ncc2[N+](=O)[O-])CC1` (stereo not shown) [BIRZ0518XX], the Kinases covered entry is “PRKCD” with PRKCD, “PRKCE” in the experiment with PRKCE and “PRKCQ” in the experiment with PRKCQ.

Take `CCn1c(-c2nonc2N)nc2c(C#CC(C)(C)O)nc(OCCNC)cc21.Cl` [GSK949675]: in the experiment on PRKCH, the Kinases covered entry is on record as “PRKCH”.

For the compound `Cc1cccc(-c2nc(Nc3ccncc3)c3ccccc3n2)n1` [GW855857], the Kinases covered result is given as “PRKD2” with PRKD2 and “PRKD3” in the experiment on PRKD3.

For `COc1ccc2nc(-c3cccc(C)n3)nc(Nc3ccncc3)c2c1` [GSK204919], the Kinases covered result in the experiment with PRKD2 is “PRKD2”.

In the case of `CNc1nc(-c2ccc3c(N)n[nH]c3c2)cc(N2C[C@@H](C(=O)Nc3ccccc3)CC[C@H]2C)n1` [GSK2298859], in the experiment on PRKX, the Kinases covered result is recorded as “PRKX”.

With `COc1cc(N2CCN(C(C)C)CC2)ccc1Nc1nc(Nc2ccc(F)cc2C(=O)NC[C@@H](O)CO)c2cc[nH]c2n1` [GSK1392956A], the Kinases covered result in the experiment with PTK2B is “PTK2B”.
